gsp antag = antagonists of gsp mutant (McCune-Albright syndrome). 340,000 compounds, 0.4% hits. gsp-mutant cells, cAMP HTRF, 30 min. Potency, µM (highest dose often 76.9 µM), usual class: inhibitors. AID 624288; calls by dose curve; cell line not stated here;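 further: intracellular cAMP measured with PDE inhibitor Ro 20-1724 present during compound exposure; nearly all actives have a fitted effect of over 65% in size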
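G418-selected cells were plated in DMEM/10% FBS for 16-24 h at 37C, then treated with compounds plus the PDE inhibitor […] (300 uM solution added) for 30 min at 37C. Intracellular cAMP was measured by HTRF after 30 min lysis at room temperature.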
BRCA1 expr act = BRCA1 expression activation; MCF7-BRCA1-FFLuc reporter, luminescence, 48 h; response scale: scaled: vehicle 0%, 10 µM genistein 100%; Potency, µM (titrated, usually from 46.1 µM), hits mostly activators; 380,000 compounds, 1.1% hits; AID 624202; further: nearly all actives have a fitted effect of over 80% in size
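MCF7 cells carrying a BRCA1-firefly luciferase reporter (2000 cells/well, phenol-red free MEM) were attached for 2 h at 37 °C, then given compounds for 48 h. Luminescence was read 15 min after luciferase reagent; activity normalized to genistein (10 microM) and DMSO.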
IL2 activator = activates IL-2 in a cell-based reporter assay | IL-2 activation reporter assay, cell-based qHTS; stimulated with anti-CD3/CD4/CD28 beads; in transgenic mouse T cells | activation, % (series mostly up to about 46 µM) | 360,000 compounds, 0.065% hits; in the data active means activation above about 50%; inconclusive means mostly about 30% to 49%
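Unstimulated transgenic mouse T cells preincubated 60 min with compound, then stimulated with anti-CD3/anti-CD4-coated beads plus anti-CD28 for 18 h at 37 degrees C. IL-2 response read as EGFP and DsRed fluorescence by plate cytometry.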
gsp agonist = activates gsp, the McCune-Albright syndrome mutation. gsp mutant cells, cAMP HTRF, 30 min. Potency, µM (doses to about 76.9 µM), most hits filed as activators. 340,000 compounds, 0.13% hits; active means well fitted activation curve with a large enough effect; inconclusive means small, poorly fitted or top-dose-only effect, or another doubt; inactive means no such curve, though single readings can be large or run the other way; cell line not stated here;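 further: phosphodiesterase inhibitor Ro 20-1724 added with compounds to block cAMP breakdown; nearly all actives have a fitted effect of over 60% in size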
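Cells in DMEM/10% FBS with G418 were pretreated with compounds in DMSO plus […] (300 uM stock) for 30 min at 37C. cAMP was measured by HTRF (cAMP-d2 plus anti-cAMP antibody-K) after 30 min at room temperature.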
mIDH1 inhibitor = human IDH1 R132H inhibition | O75874 | IDH1-R132H enzyme, NADPH consumption, diaphorase/resazurin fluorescence | Potency, µM (doses to about 76.6 µM), hits mostly inhibitors | 390,000 compounds, 0.093% hits | AID 602179; further: nearly all actives have a fitted effect of over 65% in size
Target sequence (O75874 whole entry R132H, stated change not applied): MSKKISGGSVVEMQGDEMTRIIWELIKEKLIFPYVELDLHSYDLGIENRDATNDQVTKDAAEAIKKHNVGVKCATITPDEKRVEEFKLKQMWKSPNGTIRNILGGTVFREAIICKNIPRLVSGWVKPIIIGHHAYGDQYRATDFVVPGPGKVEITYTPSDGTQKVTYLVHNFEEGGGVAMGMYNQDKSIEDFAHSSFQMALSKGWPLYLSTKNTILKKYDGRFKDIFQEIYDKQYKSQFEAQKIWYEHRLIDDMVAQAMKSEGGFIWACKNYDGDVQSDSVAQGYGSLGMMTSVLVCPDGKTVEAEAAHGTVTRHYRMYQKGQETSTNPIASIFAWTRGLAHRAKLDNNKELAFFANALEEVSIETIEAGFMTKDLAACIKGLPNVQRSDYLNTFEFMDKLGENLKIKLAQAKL
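IDH1-R132H (0.5 ug/mL dispensed) in pH 7.5 Tris buffer was preincubated 30 min with compound, then given a substrate mix of 0.016 mM NADPH and 2 mM alpha-KG for 80 min at room temperature; remaining NADPH was read by diaphorase/resazurin fluorescence.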
A number is an active result; - = inactive; ? = inconclusive; . = no result shown; [ ] = another dose, or the depositor's remark. Sampled rows, rich in hits. Any-hit rate of the full collection: about 1.5%. Unless noted, the call rests on the fitted dose curve; in most records, active means well fitted curve in the direction sought with a large enough effect; inconclusive means small, poorly fitted or top-dose-only effect, or another doubt; inactive means no such curve, though single readings can be large; an effect the other way counts as inactive or inconclusive.

SMILES | gsp antag | BRCA1 expr act | IL2 activator | gsp agonist | mIDH1 inhibitor
Cc1cccc(NC(=O)c2cc(NC(=O)C3CCCCC3C(=O)O)ccc2N2CCCCC2)c1 (configuration not stated) | 35.5µM | - | - | - | -
CCCCN(CCCC)c1ccc(C=Nc2ccc(/C=C/c3ccnc4ccccc34)cc2)cc1C | . | - | . | . | .
CCOC(=O)N1CCN(C(=O)c2cc3cc(Cl)ccc3[nH]2)CC1 | 50µM | - | - | - | -
COc1cc2c(NC3CCN(C)CC3)nc(N3CCCN(C)CC3)nc2cc1OCC1CCCNC1 (configuration not stated) | . | - | . | . | .
O=C(CCNS(=O)(=O)c1ccc(Br)s1)Nc1ccc(Br)cc1 | . | . | . | . | -
CC(C)Cn1c(=O)c2sccc2n2c(CCCC(=O)NCc3ccccc3Cl)nnc12 | . | . | . | . | -
COc1ccc(Cl)cc1NC(=O)CSc1nc(=O)[nH]c2c1CCC2 | . | - | . | . | -
COc1ccc2cc(C[C@@H]3CC[C@@H](CO)O3)ccc2c1 | - | 2.82µM | - | . | -
COc1ccc(CCNC(=O)c2nc(SCc3ccc(C)cc3)ncc2Cl)cc1OC | . | . | . | . | -
N#Cc1c(Cl)nsc1NC(=O)c1ccccc1 | 32µM | - | - | - | -
Cc1ccc2[nH]cc(/C=C/c3cc[n+](C)cc3)c2c1 | ? | - | 71.0 | ? | -
O=C(Nc1nccs1)c1ccc(-c2ccccc2[N+](=O)[O-])o1 | - | 3.5µM | - | - | -
COCCCNC(=O)NC(CCC(C)C)c1c(-n2cccc2)sc2c1CCN(C)C2 (configuration not stated) | . | . | . | . | -
COc1ccc2nc(NC(=S)NC(=O)c3ccco3)sc2c1 | - | 5µM | - | ? | -
COC(=O)c1ccc(NC(=S)Nc2ccccn2)cc1 | - | - | - | - | -
O=C1/C(=C/c2ccc([N+](=O)[O-])cc2)Oc2cc(O)ccc21 | 22µM | - | - | -[15.4 µM] | -
O=C(CN1C(=O)COc2ccc(S(=O)(=O)N3CCOCC3)cc21)N1CCN(c2ccc(Cl)cc2)CC1 | . | - | . | . | -
O=c1[nH]c(=O)n([C@H]2C[C@@H](O)[C@@H](CO)O2)cc1F | . | - | . | . | .
CSCCC(NC(=O)c1ccco1)C(=O)NC1CCC(C)CC1 (configuration not stated) | - | 3.5µM | - | - | -
CCc1nnc(NC(=O)C2COc3ccccc3O2)s1 (configuration not stated) | - | 11µM | - | - | -
CS(=O)(=O)N1CCc2cc(C(=O)Nc3cccc(F)c3)ccc21 | . | 11µM | . | . | -
Cc1ccc(Cl)cc1NC(=O)Cn1cc2c(n1)CCCCC2 | . | . | . | . | -
COc1ccc(OC)c(Nc2ccc(Nc3cc(OC)ccc3OC)nn2)c1 | ? | - | - | -[15.4 µM] | -
COc1ccc(NC(=O)c2ccco2)cc1NC(=O)COc1ccc(C)cc1C | . | - | . | . | -
COc1ccccc1Nc1nc(-c2ccccc2F)nc2ccccc12 | . | . | . | . | -
SMILES | gsp antag | BRCA1 expr act | IL2 activator | gsp agonist | mIDH1 inhibitor
Fc1ccc(COc2ccc(-c3nnco3)cc2)c(Cl)c1 | - | 8.91µM | - | -[15.4 µM] | -
Cc1ccc(SCc2ccc(C(=O)N3CCCC3)cc2)cc1 | - | 11.2µM | - | -[15.4 µM] | -
NC(=NCc1ccccc1)NC(=O)c1nc(Cl)c(N)nc1N | - | - | - | . | -
COc1ccc(NC(=O)Nc2ccccc2OC)cc1 | - | 14.1µM | - | - | -
COc1ccccc1/C=C/C(=O)NCCC1=CCCCC1 | - | 2.8µM | - | -[15.4 µM] | -
CC1(C)N=C(N)N=C(N)N1CCCCc1ccccc1 | - | - | - | 14.1µM | -
CCCOc1cccc(NC(=O)c2c(-c3ccccc3Cl)noc2C)c1 | . | . | . | . | -
CC(C)n1c(O)c(N=Nc2ccc(Cl)nn2)c2ccccc21 | - | - | 88 | - | -
Cc1cc(Cl)ccc1OCC(=O)N1CCN(c2ncccn2)CC1 | - | - | - | -[15.4 µM] | -
CC(=O)Nc1ccc(C(=O)Nc2ccc3c(c2)N(C2CCCC2)C(=O)c2ccccc2S3)cc1 | . | . | . | . | -
Cc1csc(=O)n1CCC(=O)OCC(=O)NNC(=O)c1ccc(Cl)cc1 | - | - | - | - | -
Cc1ccc(C(=O)c2cc3ccccc3o2)cc1C | - | 11µM | - | ? | -
COc1ccc(Nc2nc3ccccc3s2)cc1 | - | 5µM | - | - | -
Clc1ccccc1C1CC(c2ccccc2)=Nc2ccccc2N1 (configuration not stated) | - | - | 77 | -[15.4 µM] | -
O=C(COc1cccnc1[N+](=O)[O-])Nc1cc(Cl)ccc1Cl | - | 11µM | - | - | -
Cc1ccc(OCc2cc(C(=O)NCCc3cccnc3)no2)cc1C | - | 11µM | - | - | -
CCCCNC(=O)Cn1c(SCc2cccc(C)c2)nc2ccncc21 | . | - | . | . | .
Cc1oc2ccc(O)cc2c1C(=O)c1ccc(F)cc1 | - | 11µM | - | - | -
COc1ccc(-c2nc(SC)n(C(=O)c3ccco3)n2)cc1 | - | 11µM | - | - | -
CCS(=O)(=O)c1nc(S(=O)(=O)c2ccc(Cl)cc2)c(NCCCN2CCCC2=O)s1 | - | - | - | ? | -
N=C1S/C(=C\c2cn[nH]c2-c2ccc(F)cc2)C(=O)N1c1ccccc1F | - | 7.1µM | - | -[15.4 µM] | -
O=C(NCCc1ccccc1)C(=O)NCC(c1ccc2c(c1)OCO2)N1CCOCC1 (configuration not stated) | . | . | . | . | -
Cc1ccc(-c2noc(C3CCCN(C(=O)c4ccccc4)C3)n2)o1 (configuration not stated) | - | 10µM | - | - | -
C(=N\NC1=Nc2cccc3cccc1c23)/c1ccccc1 | - | - | 268 | -[15.4 µM] | -
C[C@@H]1CN(Cc2nnnn2CC(=O)NCCCn2cccn2)C[C@H](C)O1 | . | - | - | - | -
SMILES | gsp antag | BRCA1 expr act | IL2 activator | gsp agonist | mIDH1 inhibitor
COc1ccc(NC(=S)Nc2ccccn2)cc1 | - | 4µM | - | - | -
Oc1ccc(/C=C/c2cnccn2)cc1 | - | 12.6µM | - | - | -
COc1ccc(C(=O)NCCn2cc(SCC(=O)Nc3nnc(C)s3)c3ccccc32)cc1 | - | 13µM | - | - | -
O=C(COc1ccc(Cl)cc1)Nc1cc(-c2ccccc2)no1 | . | . | . | . | -
Clc1ccc(-c2csc(N3CCCCCC3)n2)cc1 | - | - | - | - | -
CN1/C(=C\C=C2/C(=O)Oc3ccccc3C2=O)C(C)(C)c2ccccc21 | ? | - | 80 | - | 37µM
O=C(COc1ccccc1Cl)Nc1ccc(Cl)cn1 | - | 10µM | - | - | -
CN(C)Cc1c(C(=O)N/N=C/c2cccc(OCc3c(F)cccc3Cl)c2)nnn1-c1nonc1N | ? | - | - | - | -
Brc1ccc(-c2nc(-c3cccnc3)no2)o1 | - | 4µM | - | - | -
Nc1nc(SCc2ccccc2)c2ncn(C3CCCO3)c2n1 (configuration not stated) | - | 8.9µM | - | - | -
Cc1cccc(N2CCN(C(=O)c3cc(S(=O)(=O)N4CCC(C)CC4)cn3C)CC2)c1C | . | . | . | . | -
N=c1oc2ccccc2cc1C(=O)NC1CCCCCC1 | - | 4.5µM | - | ? | -
Cc1[nH]c2ccccc2c1C(c1c[nH]c2ccccc12)c1c(C)[nH]c2ccccc12 | . | - | . | . | .
